Test [1] addresses human RAR-related Orphan Receptor beta (RORb), RORB (gene 6096) (UniProt Q92753). As to the kind of experiment: ATG_RORb_TRANS: Attagene TRANS-FACTORIAL HepG2 Assay for human RAR-related Orphan Receptor beta (RORb) (AID 2283010; active = hit-call score of the fitted dose curve at least 0.9, where 1 is the maximum). In a few lines: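 Multiplexed transcription-factor reporter assay: HepG2 cells transiently carrying NR-Gal4/GAL4-UAS constructs, 24 h treatment, mRNA quantified by RT-PCR plus capillary electrophoresis fluorescence; activity scored as induction over DMSO.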

The target in test [2] is human RAR-related Orphan Receptor gamma (RORg), RORC (gene 6097) (UniProt P51449). As to the kind of experiment: ATG_RORg_TRANS: Attagene TRANS-FACTORIAL HepG2 Assay for human RAR-related Orphan Receptor gamma (RORg) (AID 2283011; active = hit-call score of the fitted dose curve at least 0.9, where 1 is the maximum). The gist of the method: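 First, HepG2 liver cells were transfected with GAL4-UAS-driven reporter constructs and the RORg-Gal4 fusion. Next, they were treated with chemical for 24 h. Finally, reporter mRNA was quantified by RT-PCR and capillary electrophoresis, with upward activity fitted against DMSO.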

Test [3] addresses Retinoic acid receptor RXR-alpha (Homo sapiens) (UniProt P19793). Nature of the test: ATG_RXRa_TRANS: Attagene TRANS-FACTORIAL HepG2 Assay for human Retinoid X Receptor alpha (RXRa) (AID 2283012; active = hit-call score of the fitted dose curve at least 0.9, where 1 is the maximum). In a few lines:
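Chimeric NR-GAL4 trans-activation in HepG2, 24 h treatment; reporter transcripts quantified by fluorescence on capillary electrophoresis, analysed for upward change from DMSO.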

Test [4] has as its target human Retinoid X Receptor beta (RXRb), RXRB (gene 6257) (UniProt P28702). As to the kind of experiment: ATG_RXRb_TRANS: Attagene TRANS-FACTORIAL HepG2 Assay for human Retinoid X Receptor beta (RXRb) (AID 2283013; active = hit-call score of the fitted dose curve at least 0.9, where 1 is the maximum). In a few lines:
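After a 24 h incubation with test chemical, transfected HepG2 cells carrying NR-Gal4 fusions and GAL4-UAS reporter transcription units yield RNA whose reporter cDNA is FAM-labelled, HpaI-cut and sized by capillary electrophoresis; increases over DMSO are scored.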

Read-out in test [5]: E-selectin (Homo sapiens) (UniProt P16581)
As to the kind of experiment: BSK_3C_Eselectin: BioMAP Diversity Plus: 3C Assay for Eselectin Biomarker Activity (AID 2283015).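 Note: cell surface E-selectin protein quantified by ELISA 24 h after dosing.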 Conditions: primary human endothelial cells (HUVEC); actives raise or lower the signal. The gist of the method:
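ELISA read-out of E-selectin on endothelial monolayers after 24 h chemical treatment. Human umbilical vein primary cells served as the system, with DMSO defining baseline activity for bidirectional fitting.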

Read-out in test [6]: Interleukin-1 alpha (IL1a), IL1A (gene 3552)
Nature of the test: BSK_BE3C_IL1a: BioMAP Diversity Plus: BE3C Assay for Interleukin-1 alpha (IL1a) Biomarker Activity (AID 2283016). The conditions noted are these: primary human bronchial epithelial cells; actives raise or lower the signal. In a few lines: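 Measured in human lung primary bronchial epithelial cells: IL-1a by ELISA at 24 h after dosing, with bidirectional fitting against DMSO.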

Read-out in test [7]: Monocyte Chemoattractant Protein-1 (MCP1), CCL2 (gene 6347)
Nature of the test: BSK_3C_MCP1: BioMAP Diversity Plus: 3C Assay for Monocyte Chemoattractant Protein-1 (MCP1) Biomarker Activity (AID 2283017). The conditions noted are these: primary human endothelial cells (HUVEC); actives raise or lower the signal. The gist of the method: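 ELISA read-out of MCP-1 from human umbilical vein endothelial cell cultures harvested 24 h post-dosing. Gain or loss of signal was fitted relative to DMSO.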

Read-out in test [8]: Monocyte Chemoattractant Protein-1 (MCP1), CCL2 (gene 6347)
Nature of the test: BSK_4H_MCP1: BioMAP Diversity Plus: 4H Assay for Monocyte Chemoattractant Protein-1 (MCP1) Biomarker Activity (AID 2283018). Conditions: primary human endothelial cells (HUVEC); actives raise or lower the signal. In a few lines: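 Primary human umbilical vein endothelium is exposed to chemical for 24 h before MCP-1 is assayed by ELISA. Concentration-response fitted bidirectionally relative to DMSO.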

Read-out in test [9]: Human Leukocyte Antigen - DR isotype (HLADR), HLA-DRA (gene 3122)
Nature of the test: BSK_3C_HLADR: BioMAP Diversity Plus: 3C Assay for Human Leukocyte Antigen - DR isotype (HLADR) Biomarker Activity (AID 2283019). Conditions: primary human endothelial cells (HUVEC); actives raise or lower the signal. In a few lines: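 ELISA readout of surface HLA-DR on human umbilical vein endothelium, taken 24 h after chemical treatment. Gain- and loss-of-signal were both fitted relative to DMSO.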

Read-out in test [10]: Interleukin-8 (IL8), CXCL8 (gene 3576)
As to the kind of experiment: BSK_3C_IL8: BioMAP Diversity Plus: 3C Assay for Interleukin-8 (IL8) Biomarker Activity (AID 2283020). The conditions noted are these: primary human endothelial cells (HUVEC); actives raise or lower the signal. In a few lines: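 Using DMSO-treated wells as the baseline, bidirectional curve fitting was applied to ELISA-measured IL-8 from human umbilical vein endothelial cultures sampled 24 h after compound addition.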

Read-out in test [11]: Monokine induced gamma interferon (MIG), CXCL9 (gene 4283)
Nature of the test: BSK_3C_MIG: BioMAP Diversity Plus: 3C Assay for Monokine induced gamma interferon (MIG) Biomarker Activity (AID 2283021). The conditions noted are these: primary human endothelial cells (HUVEC); actives raise or lower the signal. The gist of the method:
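ELISA-measured MIG in dosed HUVEC 3C cultures at 24 h, analysed by bidirectional fitting with DMSO defining baseline activity.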

In test [12] the target is human Vitamin D Receptor (VDR), VDR (gene 7421) (UniProt P11473). Nature of the test: ATG_VDR_TRANS: Attagene TRANS-FACTORIAL HepG2 Assay for human Vitamin D Receptor (VDR) (AID 2283022; active = hit-call score of the fitted dose curve at least 0.9, where 1 is the maximum). The gist of the method: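 Steps: transfect HepG2 with GAL4-UAS-driven reporter constructs; dose compounds 24 h; isolate RNA, reverse-transcribe, PCR-amplify with 6-FAM-labelled primer extension and HpaI digestion; quantify fragments by capillary electrophoresis relative to DMSO.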

Test [13] can be described thus: BSK_3C_SRB: Viability Assessment in the BioMAP Diversity Plus: 3C Assay (AID 2283023).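 Note: fitted both ways against DMSO so a hit may be signal rise or drop.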 Conditions: primary human endothelial cells (HUVEC). The gist of the method: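 Absorbance at 560 nm of sulforhodamine B-stained (0.1%) total protein served as a cytotoxicity readout in human umbilical vein endothelial cells, 24 h after chemical treatment. Signal was fitted bidirectionally relative to DMSO.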

Read-out in test [14]: Matrix Metallopeptidase 1 (MMP1), MMP1 (gene 4312)
As to the kind of experiment: BSK_BE3C_MMP1: BioMAP Diversity Plus: BE3C Assay for Matrix Metallopeptidase 1 (MMP1) Biomarker Activity (AID 2283024). Conditions: primary human bronchial epithelial cells; actives raise or lower the signal. In a few lines:
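In this multiplexed primary-cell system, human bronchial epithelium received chemicals for 24 h before an ELISA for MMP1. Values reflect bidirectional fits normalised to the DMSO baseline.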

Read-out in test [15]: Pselectin, SELP (gene 6403)
Nature of the test: BSK_4H_Pselectin: BioMAP Diversity Plus: 4H Assay for Pselectin Biomarker Activity (AID 2283026). The conditions noted are these: primary human endothelial cells (HUVEC); actives raise or lower the signal. The gist of the method: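 Bidirectional fits against DMSO gave the endpoint. Cells: primary human umbilical vein endothelium, chemical-treated for 24 h before ELISA detection of P-selectin.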

Test [16] can be described thus: BSK_4H_SRB: Viability Assessment in the BioMAP Diversity Plus: 4H Assay (AID 2283027).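 For AC50: curves fitted both ways versus DMSO so AC50 may be loss or gain.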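 Note: cells exposed to compound for 24 h before staining.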 The conditions noted are these: primary human endothelial cells (HUVEC). The gist of the method: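 Cytotoxicity readout: sulforhodamine B (0.1%) staining of total protein after 10% TCA fixation, measured at 560 nm in human umbilical vein endothelium at 24 h. DMSO set the baseline; fitting was bidirectional.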

Test [17] in a line: BSK_BE3C_SRB: Viability Assessment in the BioMAP Diversity Plus: BE3C Assay (AID 2283028). The conditions noted are these: primary human bronchial epithelial cells. The gist of the method: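 Cells (human bronchial epithelial, primary) are treated with chemicals, and after 24 h the parallel cultures are fixed in 10% TCA. These are then stained with 0.1% SRB and read at 560 nm. Gain or loss of signal is fitted relative to DMSO.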

Read-out in test [18]: Thrombomodulin, THBD (gene 7056)
As to the kind of experiment: BSK_3C_Thrombomodulin: BioMAP Diversity Plus: 3C Assay for Thrombomodulin Biomarker Activity (AID 2283029). The conditions noted are these: primary human endothelial cells (HUVEC); actives raise or lower the signal. The gist of the method:
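In a multiplexed primary-cell system, human umbilical vein endothelium received chemical and was assayed 24 h later for thrombomodulin by ELISA. Parallel cultures were SRB-stained (0.1% SRB after 10% TCA fixation, read at 560 nm) to flag cytotoxicity.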

Test [19] addresses human Thyroid Receptor alpha (THRa1), THRA (gene 7067) (UniProt P10827). Nature of the test: ATG_THRa1_TRANS: Attagene TRANS-FACTORIAL HepG2 Assay for human Thyroid Receptor alpha (THRa1) (AID 2283014; active = hit-call score of the fitted dose curve at least 0.9, where 1 is the maximum). In a few lines: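 Reporter transcript induction, read by capillary electrophoresis of 6-FAM-labelled RT-PCR products, reflects activity of a transfected THRa1-Gal4 fusion in HepG2 liver cells. Cells were dosed for 24 h; activity was fitted in the positive direction against DMSO.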

Test [20] is described as follows: BSK_3C_Vis: BioMAP Diversity Plus: 3C Assay for Morphology Visualization (AID 2283025).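 Note: fitted both ways so gain or loss versus DMSO counts.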 The conditions noted are these: primary human endothelial cells (HUVEC). In a few lines: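 Light-microscopy morphology readout, 24 h exposure, human primary umbilical vein endothelium; analysed relative to DMSO with bidirectional fitting.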

Inconclusive results are not listed. Some compounds were tested as several samples or in several runs, with calls that do not always agree. Calls of active or inactive are those of the source. Rule for the calls, unless noted: active = hit-call score of the fitted dose curve at least 0.9, where 1 is the maximum; inactive = score below 0.9.

human RAR-related Orphan Receptor gamma (RORg), RORC (gene 6097), sequence (P51449 whole entry, looked up, the tested form may be a part): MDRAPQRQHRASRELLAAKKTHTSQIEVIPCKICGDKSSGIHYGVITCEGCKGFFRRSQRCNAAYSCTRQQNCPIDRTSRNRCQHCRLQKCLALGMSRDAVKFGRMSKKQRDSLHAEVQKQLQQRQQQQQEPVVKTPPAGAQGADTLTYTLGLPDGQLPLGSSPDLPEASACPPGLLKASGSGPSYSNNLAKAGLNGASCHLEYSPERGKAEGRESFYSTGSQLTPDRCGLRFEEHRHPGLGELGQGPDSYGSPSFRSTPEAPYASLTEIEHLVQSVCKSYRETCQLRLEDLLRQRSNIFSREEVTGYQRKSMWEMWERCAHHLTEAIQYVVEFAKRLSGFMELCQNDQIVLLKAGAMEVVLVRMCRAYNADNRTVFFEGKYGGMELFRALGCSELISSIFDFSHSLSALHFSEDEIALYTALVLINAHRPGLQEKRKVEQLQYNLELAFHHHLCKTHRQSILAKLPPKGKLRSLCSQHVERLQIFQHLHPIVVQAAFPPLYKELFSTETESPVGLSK
Retinoic acid receptor RXR-alpha (Homo sapiens), sequence (P19793 whole entry, looked up, the tested form may be a part): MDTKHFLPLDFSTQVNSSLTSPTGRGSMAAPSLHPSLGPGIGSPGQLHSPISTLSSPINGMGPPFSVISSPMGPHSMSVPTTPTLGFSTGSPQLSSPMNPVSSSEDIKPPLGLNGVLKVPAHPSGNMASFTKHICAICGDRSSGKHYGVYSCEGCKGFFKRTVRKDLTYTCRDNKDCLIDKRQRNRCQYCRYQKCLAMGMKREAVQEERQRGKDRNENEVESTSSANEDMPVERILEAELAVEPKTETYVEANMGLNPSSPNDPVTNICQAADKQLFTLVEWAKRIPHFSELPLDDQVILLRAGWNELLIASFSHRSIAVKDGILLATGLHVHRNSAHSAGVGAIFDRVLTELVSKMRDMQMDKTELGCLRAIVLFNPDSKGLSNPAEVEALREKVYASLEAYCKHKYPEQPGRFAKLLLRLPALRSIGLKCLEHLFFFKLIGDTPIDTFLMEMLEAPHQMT
E-selectin (Homo sapiens), sequence (P16581 whole entry, looked up): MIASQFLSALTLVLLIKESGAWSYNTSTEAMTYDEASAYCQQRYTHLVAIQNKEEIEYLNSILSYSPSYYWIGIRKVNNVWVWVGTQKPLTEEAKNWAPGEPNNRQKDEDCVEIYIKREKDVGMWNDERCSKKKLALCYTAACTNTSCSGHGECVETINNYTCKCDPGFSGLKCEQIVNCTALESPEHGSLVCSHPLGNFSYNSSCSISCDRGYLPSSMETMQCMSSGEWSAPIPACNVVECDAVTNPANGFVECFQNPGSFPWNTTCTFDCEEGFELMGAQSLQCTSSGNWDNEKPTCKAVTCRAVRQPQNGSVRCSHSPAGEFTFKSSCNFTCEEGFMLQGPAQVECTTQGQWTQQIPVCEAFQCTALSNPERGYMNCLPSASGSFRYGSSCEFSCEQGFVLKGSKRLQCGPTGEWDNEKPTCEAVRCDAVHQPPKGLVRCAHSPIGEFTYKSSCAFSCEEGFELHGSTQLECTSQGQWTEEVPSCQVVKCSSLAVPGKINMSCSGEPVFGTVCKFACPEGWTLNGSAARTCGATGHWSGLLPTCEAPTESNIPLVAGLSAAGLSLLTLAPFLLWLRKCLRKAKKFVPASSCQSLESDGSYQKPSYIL
human Vitamin D Receptor (VDR), VDR (gene 7421), sequence (P11473 whole entry, looked up, the tested form may be a part): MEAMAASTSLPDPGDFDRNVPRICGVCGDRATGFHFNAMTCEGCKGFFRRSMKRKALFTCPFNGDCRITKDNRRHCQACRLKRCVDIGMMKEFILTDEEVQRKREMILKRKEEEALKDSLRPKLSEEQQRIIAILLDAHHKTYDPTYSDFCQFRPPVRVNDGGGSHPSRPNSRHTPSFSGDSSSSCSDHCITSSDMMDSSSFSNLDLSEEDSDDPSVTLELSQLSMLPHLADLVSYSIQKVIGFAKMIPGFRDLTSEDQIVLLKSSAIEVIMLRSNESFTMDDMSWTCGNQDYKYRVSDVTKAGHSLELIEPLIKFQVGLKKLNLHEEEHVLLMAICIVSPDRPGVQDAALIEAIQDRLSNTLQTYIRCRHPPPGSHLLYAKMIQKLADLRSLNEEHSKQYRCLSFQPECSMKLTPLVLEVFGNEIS
human RAR-related Orphan Receptor beta (RORb), RORB (gene 6096), sequence (Q92753 whole entry, looked up, the tested form may be a part): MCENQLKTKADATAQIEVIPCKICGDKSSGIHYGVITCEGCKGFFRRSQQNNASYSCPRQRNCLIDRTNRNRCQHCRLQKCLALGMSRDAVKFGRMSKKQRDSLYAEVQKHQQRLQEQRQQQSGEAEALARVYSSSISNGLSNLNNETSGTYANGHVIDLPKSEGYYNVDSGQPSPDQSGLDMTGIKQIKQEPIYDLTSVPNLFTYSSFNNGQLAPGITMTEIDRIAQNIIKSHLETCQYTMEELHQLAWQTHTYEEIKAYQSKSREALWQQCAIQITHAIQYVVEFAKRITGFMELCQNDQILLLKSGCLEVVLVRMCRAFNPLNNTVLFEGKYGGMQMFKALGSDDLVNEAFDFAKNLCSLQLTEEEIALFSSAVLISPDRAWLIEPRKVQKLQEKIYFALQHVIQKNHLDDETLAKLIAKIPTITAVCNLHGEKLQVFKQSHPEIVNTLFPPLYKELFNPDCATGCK
human Retinoid X Receptor beta (RXRb), RXRB (gene 6257), sequence (P28702 whole entry, looked up, the tested form may be a part): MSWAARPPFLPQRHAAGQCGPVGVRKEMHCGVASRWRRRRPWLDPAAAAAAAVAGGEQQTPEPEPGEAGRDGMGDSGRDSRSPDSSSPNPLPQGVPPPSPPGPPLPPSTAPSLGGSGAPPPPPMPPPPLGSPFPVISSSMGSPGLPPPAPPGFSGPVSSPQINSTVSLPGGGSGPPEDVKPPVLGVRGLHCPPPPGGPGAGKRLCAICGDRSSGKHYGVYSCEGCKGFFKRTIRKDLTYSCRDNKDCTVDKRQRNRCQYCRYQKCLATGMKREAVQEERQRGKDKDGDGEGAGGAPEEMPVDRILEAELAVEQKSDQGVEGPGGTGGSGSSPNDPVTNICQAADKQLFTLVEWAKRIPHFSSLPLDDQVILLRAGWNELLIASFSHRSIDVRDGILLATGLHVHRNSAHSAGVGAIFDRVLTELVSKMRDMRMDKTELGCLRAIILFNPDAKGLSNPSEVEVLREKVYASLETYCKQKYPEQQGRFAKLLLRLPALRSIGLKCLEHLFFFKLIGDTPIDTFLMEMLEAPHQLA
human Thyroid Receptor alpha (THRa1), THRA (gene 7067), sequence (P10827 whole entry, looked up, the tested form may be a part): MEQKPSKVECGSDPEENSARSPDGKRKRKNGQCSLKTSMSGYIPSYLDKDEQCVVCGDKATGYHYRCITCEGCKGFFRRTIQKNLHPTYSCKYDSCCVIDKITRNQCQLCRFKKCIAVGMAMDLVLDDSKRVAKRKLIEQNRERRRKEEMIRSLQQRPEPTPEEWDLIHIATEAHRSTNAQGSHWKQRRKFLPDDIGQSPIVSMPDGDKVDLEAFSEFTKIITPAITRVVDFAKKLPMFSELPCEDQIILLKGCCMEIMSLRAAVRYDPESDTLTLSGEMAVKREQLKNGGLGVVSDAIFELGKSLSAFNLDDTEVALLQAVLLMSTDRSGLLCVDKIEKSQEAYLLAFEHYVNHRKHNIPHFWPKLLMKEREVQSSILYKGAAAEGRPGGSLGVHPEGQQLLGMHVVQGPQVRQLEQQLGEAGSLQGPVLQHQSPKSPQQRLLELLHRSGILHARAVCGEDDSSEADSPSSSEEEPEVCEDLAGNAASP

One may read the AC50 as the midpoint of the concentration-response curve, whichever way the signal moves. Turning to `N=C(N)C(F)(F)C(F)(F)C(F)(F)C(F)(F)C(F)(F)C(F)(F)C(F)(F)F`, the result in test [1], in test [2], in [3], in test [4], in test [5] and in [6] was inactive. Also, the outcome in test [7], in test [8], in test [9], in test [10], in test [11] and in test [12] was inactive. Further, the result in test [13], in test [14], in test [15], in test [16], in test [17] and in [18] was inactive. Also, the AC50 in test [7] is 46.3 µM (active); in [9], 30 µM (active); in [13], 54.9 µM (active); in test [14], 19.4 µM (active); in [16] it was 48.5 µM (active).
As for `O=P(O)(O)OCCC(F)(F)C(F)(F)C(F)(F)C(F)(F)C(F)(F)C(F)(F)F`, the result in test [1], in [2], in test [3], in test [19], in [5] and in test [6] was inactive. The result in test [7], in test [8], in test [9], in test [11], in test [13] and in test [14] was inactive. Also, the result in [15], in [16], in test [17] and in test [18] was inactive.
On to `OCC(F)(F)C(F)(F)C(F)(F)C(F)F`, for which the call in test [1], in test [2], in [3], in test [5], in [6] and in test [7] was inactive. The result in [8], in test [9], in test [11], in test [12], in test [13] and in test [14] was inactive. For the same compound, the result in test [15], in [16], in test [17] and in [18] was inactive.
Regarding `O=C(O)C(F)(OC(F)(F)C(F)(OC(F)(F)C(F)(OC(F)(F)C(F)(F)C(F)(F)F)C(F)(F)F)C(F)(F)F)C(F)(F)F` (configuration not stated), the call in test [1], in test [2], in [3], in test [5], in [6] and in test [7] was inactive. For the same compound, the result in test [8], in test [9], in [11], in test [13], in test [14] and in test [15] was inactive. Also, the result in test [16] and in test [18] was inactive.
With `O=C(O)C(F)(OC(F)(F)C(F)(OC(F)(F)C(F)(F)C(F)(F)F)C(F)(F)F)C(F)(F)F` (configuration not stated), the call in test [1], in test [3], in test [4], in test [5], in test [6] and in [7] was inactive. For the same compound, the outcome in [8], in [9], in [11], in test [12], in test [13] and in test [14] was inactive. Besides, the result in test [15], in [16], in test [17] and in test [18] was inactive. Further, the AC50 in test [4] was 41.7 µM (active).
`CCCCCCCOC(=O)c1ccccc1C(=O)OCCCCCCC`: the result in test [1], in [2], in test [19], in test [5], in test [6] and in test [7] was inactive. Also, the result in test [8], in [9], in [11], in [13], in [14] and in test [20] was inactive. Besides, the result in test [15], in [16], in test [17] and in test [18] was inactive.

The values are drawn from PubChem BioAssay (EPA / NIEHS).
